Source: PubChem BioAssay (NCI)
Compounds without any hit were thinned out: in the full panel of roughly 83,000, 20% have a hit.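 Interpretation: 100, growth as untreated; towards 0, rising growth inhibition; 0, no net growth; 0 to -100, cell death. Compounds scoring below 10 were considered active.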 Activity calls are given as the source filed them.

Assays:
Assay in all cases: NCI-60 one-dose screen, 48 h (100 = growth as untreated, 0 = no growth, -100 = all killed)
Settings in all cases: 10 µM unless noted
T-47D breast = tested on: T-47D breast
BT-549 breast = tested on: BT-549 breast
MDA-MB-435 melanoma = tested on: MDA-MB-435 melanoma
SW-620 colon = tested on: SW-620 colon
MCF7 breast = tested on: MCF7 breast
HCT-116 colon = tested on: HCT-116 colon
HCC-2998 colon = tested on: HCC-2998 colon
KM12 colon = tested on: KM12 colon

Measured: growth

CC(C)(C)NC(=O)C(OC(=O)c1cccc(Cl)c1)c1ccc(Cl)cc1 (stereo unspecified)
inactive: T-47D breast 96.8% | BT-549 breast 82.9% | MDA-MB-435 melanoma 107% | SW-620 colon 103% | MCF7 breast 95.8% | HCT-116 colon 74.7% | HCC-2998 colon 107% | KM12 colon 100%

C(=N/Nc1ncnc2nc[nH]c12)/c1ccccn1
inactive: T-47D breast 30.2% | BT-549 breast 54.7% | MDA-MB-435 melanoma 39.5% | SW-620 colon 36.8% | MCF7 breast 22.9% | HCT-116 colon 28.1% | HCC-2998 colon 28.2% | KM12 colon 36.3%

Oc1ccc(Cl)cc1Cc1cc(Cl)cc(Cl)c1O
active: BT-549 breast -11.4%
inactive: T-47D breast 40.7% | MDA-MB-435 melanoma 15.4% | SW-620 colon 28% | MCF7 breast 60.1% | HCT-116 colon 37.1% | HCC-2998 colon 70.6% | KM12 colon 37.6%

CCN1C(=O)N(CC)C2Nn3c(s/c(=C\c4ccc([N+](=O)[O-])cc4)c3=O)=NC21 (stereo unspecified)
inactive: T-47D breast 40.2% | BT-549 breast 95.2% | MDA-MB-435 melanoma 61.9% | SW-620 colon 60.2% | MCF7 breast 11% | HCT-116 colon 18.2% | HCC-2998 colon 101% | KM12 colon 97.8%

O=c1[nH][n+](-c2ccc(Br)cc2)no1
inactive: T-47D breast 28.1% | BT-549 breast 83.1% | MDA-MB-435 melanoma 22.6% | SW-620 colon 36.8% | MCF7 breast 32.8% | HCT-116 colon 79% | HCC-2998 colon 12.7% | KM12 colon 23.3%

COc1cc(C(=O)c2cc(C)c3[nH]c4ccc(O)cc4c3c2C)cc(OC)c1OC
inactive: T-47D breast 38.5% | SW-620 colon 31.2% | MCF7 breast 11% | HCC-2998 colon 20.6%
active: BT-549 breast -1.57% | MDA-MB-435 melanoma -6.06% | HCT-116 colon -5.93% | KM12 colon 4.49%

COc1ccc(-c2c(C(=O)NS(C)(=O)=O)n(Cc3cccc(C(F)(F)F)c3)c3ccccc23)cc1
inactive: T-47D breast 87.7% | BT-549 breast 92.3% | MDA-MB-435 melanoma 97.3% | SW-620 colon 95.4% | MCF7 breast 91.4% | HCT-116 colon 84.5% | HCC-2998 colon 108% | KM12 colon 92.8%

COc1cc2cc(Oc3ccc(NC(=O)Nc4cccc(C(F)(F)F)c4)cc3)c(C)nc2cc1OCCN1CCOCC1
inactive: T-47D breast 30.3% | BT-549 breast 70.8% | MDA-MB-435 melanoma 30.4% | SW-620 colon 36.9% | HCT-116 colon 17.4% | HCC-2998 colon 89.2% | KM12 colon 29.8%
active: MCF7 breast 9.35%

COc1ccc(OC)c(/C=C/C(=O)N/N=C/c2ccccc2)c1
active: MDA-MB-435 melanoma -7.51%
inactive: T-47D breast 39.7% | BT-549 breast 60.8% | SW-620 colon 28.7% | MCF7 breast 17.3% | HCT-116 colon 14.2% | HCC-2998 colon 66.4% | KM12 colon 31%

CCN(CC)Cc1cc(Nc2c3ccc(Cl)cc3nc3ccc(OC)cc23)ccc1O
inactive: T-47D breast 67.5% | BT-549 breast 81.4% | MDA-MB-435 melanoma 60.2% | SW-620 colon 31.7% | MCF7 breast 17.4% | HCT-116 colon 12.8% | HCC-2998 colon 43.6% | KM12 colon 40.6%

CNC(=O)c1[nH]cc(-c2ccccc2)c1-c1cc(OC)c2c(c1OC)OCO2
inactive: T-47D breast 88.7% | BT-549 breast 95.6% | MDA-MB-435 melanoma 102% | SW-620 colon 99.9% | MCF7 breast 99.9% | HCT-116 colon 99.5% | HCC-2998 colon 102% | KM12 colon 96.9%

O=C1c2cccc3cccc(c23)C(=O)N1Nc1nc(N2CCOCC2)nc(N2CCN(c3ccccc3)CC2)n1
inactive: T-47D breast 37.3% | BT-549 breast 37.8% | SW-620 colon 32.6% | MCF7 breast 17.9% | HCT-116 colon 31.2% | HCC-2998 colon 77.6% | KM12 colon 48.5%
active: MDA-MB-435 melanoma -12.6%

C/C=C(\C)C(=O)N[C@H]1[C@@H](OC(C)=O)C[C@]2(C)C3CC[C@@]4(C)C(CC[C@@H]4C(C)N(C)C)C3CCC2[C@H]1O (stereo partly specified)
inactive: T-47D breast 60.6% | BT-549 breast 63.4% | SW-620 colon 63.9% | MCF7 breast 61.9% | HCT-116 colon 30.7% | HCC-2998 colon 69.2% | KM12 colon 45.6%
active: MDA-MB-435 melanoma 1.82%

COc1cc(CCC[P+](c2ccccc2)(c2ccccc2)c2ccccc2)c(OC)c(OC)c1OC
active: MDA-MB-435 melanoma 0.374%
inactive: T-47D breast 63.5% | BT-549 breast 72.9% | SW-620 colon 82.6% | MCF7 breast 39% | HCT-116 colon 61.9% | HCC-2998 colon 100% | KM12 colon 75.9%

CN(C(=O)NCc1cccc(F)c1Cl)[C@H](COC(=O)Nc1cc2ccccc2cn1)CC(O)CO (stereo partly specified)
inactive: T-47D breast 89% | BT-549 breast 43.9% | MDA-MB-435 melanoma 104% | SW-620 colon 92.2% | MCF7 breast 98.9% | HCT-116 colon 95.4% | HCC-2998 colon 110% | KM12 colon 104%

NCCCNc1nc2ccccc2c2c(=O)c3cc(C(F)(F)F)ccc3sc12
active: MDA-MB-435 melanoma -80.9% | SW-620 colon -74.5% | MCF7 breast -49.4% | HCT-116 colon -70.4% | HCC-2998 colon -84.6% | KM12 colon -76.7%
inactive: T-47D breast 27.2% | BT-549 breast 87.7%

Nc1ccc(Sc2ccc([N+](=O)[O-])c3nonc23)cc1
inactive: T-47D breast 54.5% | BT-549 breast 88.8% | MDA-MB-435 melanoma 99.2% | SW-620 colon 46% | MCF7 breast 73.2% | HCT-116 colon 66.3% | HCC-2998 colon 108% | KM12 colon 96.2%

COC(=O)CCC/C=C\C[C@H]1C=CC(=O)/C1=C/C[C@@H](O)CCc1cccc(C(F)(F)F)c1
active: T-47D breast 9.77% | BT-549 breast -11.4% | MDA-MB-435 melanoma -82.2% | SW-620 colon -40% | MCF7 breast 6.5% | HCT-116 colon -89% | HCC-2998 colon -89.6% | KM12 colon -51.9%

COc1nc2ccc(C)cc2cc1-c1nc2c(cnn2-c2ccccc2)c(=O)[nH]1
inactive: T-47D breast 81.9% | BT-549 breast 89.6% | SW-620 colon 58.5% | MCF7 breast 50.6% | HCT-116 colon 67.2% | HCC-2998 colon 96.3% | KM12 colon 70.6%
active: MDA-MB-435 melanoma 8.39%

CCOc1ccc2nc(SCc3nc4n(n3)S(=O)(=O)c3ccccc3N4C)sc2c1
active: BT-549 breast -10.6% | KM12 colon 7.52%
inactive: T-47D breast 45.2% | MDA-MB-435 melanoma 60.8% | SW-620 colon 14% | MCF7 breast 47.3% | HCT-116 colon 19.1% | HCC-2998 colon 28.5%

C[C@]12CC[C@@H]3c4cc(OC(F)F)c(OS(N)(=O)=O)cc4CC[C@H]3[C@@H]1CC[C@@H]2O
inactive: T-47D breast 43.7% | BT-549 breast 41.8% | SW-620 colon 28.1% | MCF7 breast 22.1% | HCT-116 colon 21.3% | HCC-2998 colon 16.2% | KM12 colon 12.2%
active: MDA-MB-435 melanoma -70.8%

CC(=O)OC[C@H]1OC(Sc2sc(C(=O)c3ccc(Br)cc3)c(N)c2-c2nc3ccccc3s2)[C@H](OC(C)=O)[C@@H](OC(C)=O)[C@H]1OC(C)=O (stereo partly specified)
inactive: T-47D breast 67.4% | BT-549 breast 90.2% | MDA-MB-435 melanoma 91.7% | SW-620 colon 104% | MCF7 breast 94.6% | HCT-116 colon 91.3% | HCC-2998 colon 98.8% | KM12 colon 95.7%

Cc1nc(/N=C(\N)NC(=O)Nc2cccc(Cl)c2)sc1C
active: MDA-MB-435 melanoma -13.5%
inactive: T-47D breast 73.5% | BT-549 breast 71.7% | SW-620 colon 38.2% | MCF7 breast 35.9% | HCT-116 colon 66.4% | HCC-2998 colon 78.2% | KM12 colon 41.6%

C[C@]12CC[C@@H]3c4cc(OC(F)F)c(OS(N)(=O)=O)cc4CC[C@H]3[C@@H]1CC[C@@H]2OS(N)(=O)=O
inactive: T-47D breast 43.4% | BT-549 breast 62.7% | MDA-MB-435 melanoma 42.8% | SW-620 colon 22% | MCF7 breast 20.2% | HCT-116 colon 20.3% | HCC-2998 colon 74.1% | KM12 colon 35.6%

O=C(N/N=C/[C@H](O)[C@H](O)[C@H](O)CO)c1ccc(NC(=O)c2cccnc2)cc1
inactive: T-47D breast 99.2% | BT-549 breast 102% | MDA-MB-435 melanoma 103% | SW-620 colon 103% | MCF7 breast 92% | HCT-116 colon 105% | HCC-2998 colon 110% | KM12 colon 103%

COc1ccc2sc3c(NCCCNCCO)nc4ccccc4c3c(=O)c2c1
inactive: T-47D breast 86.5% | BT-549 breast 81.7% | MDA-MB-435 melanoma 10.6% | MCF7 breast 25.7%
active: SW-620 colon -83.2% | HCT-116 colon -79.3% | HCC-2998 colon -84.3% | KM12 colon -15.6%

c1ccc2cc(C[n+]3ccn(CCCCCCCCCCCCn4cc[n+](Cc5ccc6ccccc6c5)c4)c3)ccc2c1
active: T-47D breast -53.1% | BT-549 breast -82.8% | MDA-MB-435 melanoma -97.1% | SW-620 colon -55.7% | MCF7 breast -70.5% | HCT-116 colon -61.8% | HCC-2998 colon -83.4% | KM12 colon -86.9%

Cc1nn(-c2ccccc2)c2c1N=c1s/c(=C\c3ccc(C(F)(F)F)cc3)c(=O)n1CN2
inactive: T-47D breast 54% | BT-549 breast 72.2% | MDA-MB-435 melanoma 61.4% | SW-620 colon 75.7% | MCF7 breast 56.9% | HCT-116 colon 27.8% | HCC-2998 colon 74.2% | KM12 colon 97.2%

COc1cccc(OC)c1C(=O)N[C@@H]1C(=O)N2[C@@H]1SC(C)(C)[C@@H]2C(=O)O
inactive: T-47D breast 98.3% | BT-549 breast 95.4% | MDA-MB-435 melanoma 105% | SW-620 colon 107% | MCF7 breast 98% | HCT-116 colon 97.9% | HCC-2998 colon 105% | KM12 colon 107%

O=c1c2cccc(F)c2sc2c(NCCCNCCO)nc3ccccc3c12
inactive: T-47D breast 51.8% | BT-549 breast 72.6% | MCF7 breast 20.2%
active: MDA-MB-435 melanoma 6.93% | SW-620 colon -68.1% | HCT-116 colon 0.842% | HCC-2998 colon -51.7% | KM12 colon 9.05%

Nc1cc2c(cc1Br)-c1cc(Cl)ccc1C2=O
inactive: T-47D breast 91.7% | BT-549 breast 121% | MDA-MB-435 melanoma 117% | SW-620 colon 109% | MCF7 breast 57.9% | HCT-116 colon 96.1% | HCC-2998 colon 114% | KM12 colon 98.6%

O=C(N=c1oc2ccccc2cc1-c1cc2ccccc2[nH]1)Nc1ccc(Cl)cc1
inactive: T-47D breast 91.1% | BT-549 breast 90.7% | MDA-MB-435 melanoma 104% | SW-620 colon 95.5% | MCF7 breast 83.5% | HCT-116 colon 89.2% | HCC-2998 colon 99.7% | KM12 colon 99.2%
